Reference: PubChem BioAssay AID1347055 (National Center for Advancing Translational Sciences (NCATS), 2019)
The whole screen tested about 54,000 compounds, of which about 120 (0.22%) were called active. Another 8% or so got no clear call; they are omitted. The sample as a whole holds a higher share of actives than the screen did. Unmarked numbers belong to inactive results. The call rests on the fitted dose curve; in most records, active means well fitted inhibition curve with a large enough effect; inconclusive means small, poorly fitted or top-dose-only effect, or effect the other way; inactive means flat fitted curve, though single readings scatter.

biological target: Fumarate hydratase, mitochondrial (Homo sapiens) (UniProt P07954); experiment: Identification of activators of human fumarate hydratase by quantitative high-throughput screening; settings: FH coupled MDH/diaphorase resazurin fluorescence, 15 min; series mostly up to 79.9 µM; activity change, negative = inhibition: at the top concentration; further: the screen sought activators but most active calls are inhibition curves; nearly all actives have a fitted effect of over 45% in size
Description: Fumarate hydratase (FH) is a metabolic enzyme that is part of the Krebs-cycle, and reversibly catalyzes the hydration of fumarate to malate. Mutations of the FH gene have been associated with fumarate hydratase deficiency (FHD), hereditary leiomyomatosis, renal cell cancer (HLRCC), and other diseases. Currently there are no high-quality small molecule probes for studying human fumarate hydratase. To address this, we developed a quantitative high throughput screening (qHTS) FH assay and screened a total of 57,037 compounds in dose-response. While no inhibitors of FH were confirmed, a series of phenyl-pyrrolo-pyrimidine-diones (12 compounds) were identified as activators of human fumarate hydratase. […] The binding of two compounds from the series to human fumarate hydratase was confirmed by microscale thermophoresis. The low hit rate in this screening campaign confirmed that FH is a "tough target" to modulate, and the small molecule activators of human fumarate hydratase reported here may serve as a starting point for further optimization and development into cellular probes of human FH and potential drug candidates.
For primary high-throughput screen, 3 ul of FH solution (containing 13.33nM human fumarate hydratase, 13.33IU/ml malic dehydrogenase, 0.2mM NAD, 0.067mg/ml diaphorase and 0.067mM resazurin in the assay buffer (50 mM Tris pH 8.0, 5 mM MgCl2, 0.01% Brij 3) was dispensed into each well in a black solid bottom 1536-well assay plate (Greiner Bio-One) using a BioRAPTR FRD dispenser (Beckman Coulter, Brea, CA). A 1536-well pintool dispenser outfitted with 20 nl pins (Wako Automation, San Diego, CA) was used to transfer 20 nL of DMSO-solubilized compound (Cherrypick plates) to each 1536-well assay plate. Each compound was screened at five concentrations: 15 nM, 151 nM, 1.5 uM, 15.4 uM, 76.9 uM. Following compound transfer, plates were incubated in room temperature for 10 minutes. 1 uL of substrate solution containing fumaric acid (160 uM) was dispensed via BioRAPTR FRD to initiate the reaction. Plates were immediately transferred to a ViewLux microplate imager (PerkinElmer, Waltham, MA), and any resulting resorufin fluorescence was measured (exitation/emission, 525/598 nm) at 0 and 15 minutes. The exposure time is 1 second. Fluorescence from each well was normalized using enzyme-free and DMSO-treated control wells on each plate, and changes in fluorescence (delta RFU) were calculated using the difference in fluorescent signal for each well at 15 minutes versus 0 minutes.
On the % scale 0 is the no-effect control and ±100 the full control effect; potency means the concentration at half of the fitted maximal effect.

Chain of Fumarate hydratase, mitochondrial (Homo sapiens) (P07954 whole entry, looked up): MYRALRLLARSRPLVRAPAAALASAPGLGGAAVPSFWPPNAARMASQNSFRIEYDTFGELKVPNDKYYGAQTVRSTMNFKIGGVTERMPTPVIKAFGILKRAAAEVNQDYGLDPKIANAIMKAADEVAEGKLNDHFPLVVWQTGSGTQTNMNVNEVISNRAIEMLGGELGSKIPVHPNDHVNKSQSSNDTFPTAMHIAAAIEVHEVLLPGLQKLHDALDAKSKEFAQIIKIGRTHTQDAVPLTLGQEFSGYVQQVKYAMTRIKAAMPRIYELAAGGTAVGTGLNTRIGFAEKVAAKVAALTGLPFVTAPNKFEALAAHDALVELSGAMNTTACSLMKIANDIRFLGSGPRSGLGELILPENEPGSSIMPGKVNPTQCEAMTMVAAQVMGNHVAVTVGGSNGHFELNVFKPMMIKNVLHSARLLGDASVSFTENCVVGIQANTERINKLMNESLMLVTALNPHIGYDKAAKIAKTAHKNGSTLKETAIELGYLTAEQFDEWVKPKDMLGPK

SMILES | activity change, negative = inhibition | Potency
CSc1ccc(CCNC(=O)c2cc(C)nc3c2c(C)nn3-c2cccc(F)c2)cc1 | -4.49% | 
CC(=O)[C@@H]1C[C@H](C(C)(C)O[C@@H]2O[C@H](CO)[C@@H](O)[C@H](O)[C@H]2O)CC[C@@]2(CO)OC(=O)C[C@@H]12 | 7.44% [at 53.3 µM] | 
CN(C)c1cccc(Oc2cnc(Nc3cccc(O)c3)nc2)c1 | -7.76% | 
CCC1OC(=O)C(C)CC(C)C(=O)/C(C)=C/C(C)C(=O)/C=C/C1(C)O (stereo not given) | 4.92% [at 53.3 µM] | 
CNC(=O)c1ccccc1Nc1nc(Nc2ccc3c(c2OC)CCC[C@@H](N2CCN(CCO)CC2)C3)ncc1Cl | -3.28% | 
CCOc1ccccc1NC(=O)Cn1c2ncccc2c(=O)n1-c1ccc(C)c(C)c1 | -3.35% | 
CCOc1cc(C(=O)NCCc2csc3nc(-c4ccc(C)cc4)nn23)cc(OCC)c1OCC | -0.27% | 
COc1ccc(NC(=O)c2ccco2)cc1NC(=O)COc1ccc(C)c(C)c1 | 1.59% | 
C/C=C(\C)C(=O)OC1C=C(C)CC(OC(=O)c2ccc(O)cc2)C2C1(C)CCC2(O)C(C)C (stereo not given) | -1.59% [at 53.3 µM] | 
CCOc1ccc(CCNC(=O)CN(c2ccc(C)cc2)S(=O)(=O)N(C)C)cc1OCC | -7.19% | 
CCCN(CCC)CCCNC(=O)Cn1ncc2c3ccccc3n(Cc3ccccc3)c2c1=O | -13.9% | 
C=C1CCC2C(C)(COC(C)=O)CCCC2(C)C1CCC(C)CC(=O)O (stereo not given) | inactive | 
CCC(COC)n1nnc2c(Nc3ccc(OC)cc3C)nc(C)cc21 (stereo not given) | -0.898% | 
Cc1ccc(NC(=O)C2CCCN2S(=O)(=O)c2cccc3cccnc23)c(C)c1 (stereo not given) | -1.91% | 
CCOC(=O)c1c(C)n(S(=O)(=O)c2ccc(C)cc2C)c2ccc(NS(=O)(=O)c3ccc(C)cc3C)cc12 | -0.0866% | 
NC(=O)c1cnc(NCCc2ccc(O)c(Cl)c2)nc1NCc1ccccc1 | -22.4% | 
COc1ccc(N2CCN(C(=O)c3c(C)oc4nc(C)nc(N5CCCC5)c34)CC2)cc1 | -7.16% | 
COc1ccccc1-c1c[nH]c2ncc(-c3cncc(C(=O)N(C)C)c3)cc12 | 3% | 
CC(=O)c1ccc(NC(=O)CCc2nc(-c3ccc(C)cc3)no2)cc1 | -9.62% | 
CC1(C)C[C@H]2C3=CCC4[C@@]5(C)CC[C@H](O[C@H]6O[C@H](C(=O)O)[C@@H](O)[C@H](O)[C@H]6O[C@H]6O[C@H](CO)[C@@H](O)[C@H](O)[C@H]6O[C@@H]6O[C@H](CO)[C@@H](O)[C@H](O)[C@H]6O)[C@](C)(CO)C5CC[C@@]4(C)[C@]3(C)CC[C@@]2(C)[C@H](O[C@@H]2OC[C@H](O)[C@H](OC3O[C@H](CO)[C@@H](O)[C@H](O)[C@H]3O)[C@H]2O)[C@@H]1O (stereo not given in full) | 17.6% [at 13.5 µM] | 
COc1ccc(NC(=O)C(c2ccccc2)N2Cc3ccccc3C2=O)cc1 (stereo not given) | -21.3% | 
CCN(Cc1ccccc1)C(=O)CCS(=O)(=O)c1ccc2c(c1)oc(=O)n2C | -6.23% | 
COc1cc(Nc2nc3ccccc3nc2NS(=O)(=O)c2cccc(NC(=O)c3ccc(C)c(OC)c3)c2)cc(OC)c1 | -14.2% | 
CC(=O)O[C@@H]1c2c3c(cc(O)c2C(=O)O[C@@H]1C)O[C@@]1(C)[C@@H](O)C[C@H]2C(C)(C)C(=O)C=C[C@]2(C)[C@@H]1C3 | -6.54% [at 53.3 µM] | 
NC1CCC(Nc2cc(-c3cccc(NCc4cccc(F)c4)n3)c(Cl)cn2)CC1 (stereo not given) | 0.142% | 
COC(=O)[C@]12CCC(C)(C)C[C@@H]1[C@@H]1C(=O)C=C3[C@]4(C)C=C(C#N)C(=O)C(C)(C)[C@@H]4CC[C@@]3(C)[C@]1(C)CC2 | -10.3% | 
C[C@@H]1COCCN1c1cc(C2(S(C)(=O)=O)CC2)nc(-c2cccc3[nH]ccc23)n1 | -3.26% | 

SMILES | activity change, negative = inhibition | Potency
COc1ccc(-c2cn3c(n2)sc2cc(C(=O)Nc4ccccc4F)ccc23)cc1 | -11.3% | 
CN(Cc1ccccc1)C(=O)CCS(=O)(=O)c1cc(Br)cc2c1N(C(=O)C1CC1)CC2 | -0.325% | 
CC(=O)O[C@@H]1CC2C(C)(C)C(=O)C=C[C@]2(C)C2CC[C@]3(C)C(=CC(=O)[C@@H]3c3ccoc3)[C@@]21C (stereo not given in full) | 8.3% [at 53.3 µM] | 
CCOc1cc(/C=C(\C#N)C(=O)Nc2ccccc2C)ccc1OCc1cc(=O)n2nc(CC)sc2n1 | -13.3% | 
CC(O)COc1ccccc1 (stereo not given) | -10.1% [at 53.3 µM] | 
CC(=O)c1cnc2ccc(-c3cc(Cl)c(O)c(Cl)c3)nc2c1NC1CCC(CN(C)C)CC1 (stereo not given) | -1.45% [at 0.673 µM] | 
C[C@@H]1[C@H](O)[C@@H]2OC(=O)C3=C2[C@H](CCC3)[C@@]12C[C@@H](c1ccoc1)OC2=O | 1.74% [at 53.3 µM] | 
CC1CCC2C(C(=O)O)=CC3C(O)C(C)(C)CC123 (stereo not given) | 3.29% | 
C/C=C(\C)C1C(C)=CC2CCC(OS(=O)(=O)O)C(C)C2C1/C=C/C=C/C(=O)O (stereo not given) | -1.4% [at 53.3 µM] | 
Nc1nc2c(ncn2[C@@H]2O[C@@H]3COP(=O)(O)O[C@H]3[C@H]2O)c(=O)[nH]1 | -2.31% | 
CN1CCCC1Cc1c[nH]c2ccc(CCS(=O)(=O)c3ccccc3)cc12 (stereo not given) | -2.48% | 
COc1ccc(Cc2nc3ccc(C(=O)NCc4ccccc4Cl)cc3o2)cc1 | -18.8% | 
CCCN(C(=O)Cn1ncc2c([nH]c3ccc(C)cc32)c1=O)c1ccccc1C | -18% | 
Cc1nc2nc(NCc3cccc(Br)c3)[nH]n2c(=O)c1Cc1ccccc1 | -4.21% | 
Cc1ccc(S(=O)(=O)N2CCC(C(=O)Nc3cc(C)ccc3C)CC2)cc1 | -35.1% | 
C#C[C@]1(O)CC[C@H]2[C@@H]3CCC4=C/C(=N/O)CC[C@@H]4[C@H]3CC[C@@]21CC | 5.71% | 
Cc1nc2c(C(F)(F)F)cccc2nc1-c1ccc(-c2cccc(S(C)(=O)=O)c2)cc1 | 0.357% | 
Cc1cc(C)c2sc(NC(=O)c3ccc(S(=O)(=O)N4CCCC4)cc3)nc2c1 | 3.95% | 
Cc1cc(Br)ccc1NC(=O)Cn1cnc2sc(C)c(S(=O)(=O)N3CCN(C)CC3)c2c1=O | 3.35% | 
Clc1ccc(CSc2nncn3c2cc2occc23)cc1 | -10.1% | 
CCOC(=O)CNc1nc2ccccc2n2c(C)nnc12 | -4.82% | 
CC(C)C(=O)Nc1nc2c(s1)CC(C(C)(C)C)CC2 (stereo not given) | -26% | 
CC(=O)N1c2ccc(S(=O)(=O)N3CCCCCC3)cc2CC1C(=O)NCc1ccccc1C (stereo not given) | 1.03% | 
Cc1cc(C)c2oc(C(=O)Nc3ccc(S(=O)(=O)N(C)c4ccccc4)cc3)cc(=O)c2c1 | -17.4% | 
C[C@@H]1C[C@@H](O)[C@@]23CO[C@]2(CO)C[C@@H](O)CC3[C@@]12CC(c1ccoc1)OC2=O (stereo not given in full) | -2.44% [at 53.3 µM] | 
COc1ccc(Cn2c(=O)n(-c3ccccc3C)c(=O)c3c4c(sc32)CN(C(C)=O)CC4)cc1 | -3.96% | 
CC1(C)CCC2(C(=O)OC3OC(COC4OC(CO)C(O)C(O)C4O)C(O)C(O)C3O)CCC3(C)C(=CCC4C5(C)CCC(O)C(C)(C(=O)O)C5CCC43C)C2C1O (stereo not given) | -1.76% [at 20.6 µM] | 

SMILES | activity change, negative = inhibition | Potency
Cc1cc(NC(=O)CSc2ncc(C(=O)Nc3ccc(Cl)cc3)c(=O)n2C)no1 | 6.78% | 
CCC/C=C/C(=O)O[C@H]1CC(C)(C)CC2[C@]13[C@H](O)O[C@@]21CCC2[C@@]4(C)CC[C@H](O[C@@H]5O[C@H](C(=O)O)[C@@H](O)[C@H](O[C@@H]6O[C@H](CO)[C@H](O)[C@H](O)[C@H]6O[C@@H]6O[C@@H](C)[C@H](O)[C@@H](O)[C@H]6O[C@@H]6OC[C@](O)(CO)[C@H]6O)[C@H]5O[C@@H]5O[C@H](CO)[C@H](O)[C@H](O)[C@H]5O)C(C)(C)C4CC[C@@]2(C)[C@]1(C)C[C@H]3OC(C)=O (stereo not given in full) | 27.8% [at 13.5 µM] | 
CCC/C=C/C=C/C1CC(O)C2(O)C(=O)OCC12 (stereo not given) | 0.378% | 
CC1(C)C(=O)N2c3ccccc3C(O)(CC(C(=O)O)n3cnc4ccccc4c3=O)C2N1O (stereo not given) | 4.36% [at 53.3 µM] | 
CCOc1ccccc1CNC(=O)Nc1cn(CC(C)C)c(=O)c2ccccc12 |  | 28.2 µM [activator] (active)
COc1ccc(-c2nc(C)c(CCNC(=O)c3ccc(C(F)(F)F)cc3)s2)cc1OC | 1.18% | 
COc1ccc(OC)c(CNC(=O)c2c3c(nc4ccccc24)C(=O)N(C2CCCCC2)C3)c1 | -6.19% | 
Cc1ccc(S(=O)(=O)NCc2nc3nc(C)cc(C)n3n2)cc1 | -12.1% | 
C/C=C/C=C/[C@@H]1O[C@](O)([C@H](CC)C(=O)NC/C=C/C=C(\C)[C@@H](OC)[C@@H](C)[C@@H]2O[C@H](/C=C/C=C/C=C(\C)C(=O)c3c(O)ccn(C)c3=O)[C@H](O)[C@@H]2O)[C@H](O)[C@H](O)C1(C)C | -9.63% [at 20.6 µM] | 
CNC(=O)c1ccc(-c2nc(CN3CCc4ccccc43)c(C)o2)cc1 | -16.3% | 
CC(O)C1CCC2C3CCC4CC(OC5OC(C(=O)O)C(O)C(O)C5O)CCC4(C)C3CCC12C (stereo not given) | -5.83% | 
O=C(C1CCCN(S(=O)(=O)c2cccc3nonc23)C1)N1CCN(c2ccccc2F)CC1 (stereo not given) | -8.31% | 
CCOC(=O)CSc1nc2c(sc3ccccc32)c(=O)n1CCCN1CCCC1 | -0.602% | 
C/C1=C\CC(C)(C)/C=C/C/C(C(=O)O)=C/CC1 | -17.8% | 
CC(CCC1(O)OC2CC3C4CC=C5C[C@@H](O[C@@H]6O[C@H](CO)[C@@H](O[C@@H]7O[C@@H](C)[C@H](O)[C@@H](O)[C@H]7O)[C@H](O)[C@H]6O[C@@H]6O[C@@H](C)[C@H](O)[C@@H](O)[C@H]6O)CC[C@]5(C)C4CC[C@]3(C)[C@@]2(O)[C@@H]1C)CO[C@@H]1O[C@H](CO)[C@@H](O)[C@H](O)[C@H]1O (stereo not given in full) | 0.389% [at 20.6 µM] | 
O=C(O)CC1CCC(c2ccc(-c3ccc(Nc4ccc(C(F)(F)F)nc4)cn3)cc2)CC1 (stereo not given) | -2.5% | 
CC(=O)/C=C/C1C(C)CC(O[C@@H]2O[C@H](CO)[C@@H](O)[C@H](O)[C@H]2O)CC1(C)C (stereo not given in full) | -0.219% [at 53.3 µM] | 
CC1CCC2C(C)(C)C(O)CCC2(C)C12Cc1c(O)cc3c(c1O2)CN(C(CCC(N)=O)C(=O)O)C3=O (stereo not given) | -1.12% [at 53.3 µM] | 
COc1cc(OC)c(NC(=O)c2ccc(Cc3cc4c(cc3C)C(C)(C)CCC4(C)C)o2)c(OC)c1 | -27.2% | 
CC(C)(C)OC(=O)N1CCC(c2c(C(=O)NCCc3ccsc3)cnn2-c2ccc(F)cc2F)CC1 | -7.51% | 
CC(=O)N1CCCc2cc(S(=O)(=O)N3CCC(C(=O)NCc4ccc(C)cc4)CC3)ccc21 | 2.25% | 
COc1cc(OC)c(NC(=O)c2cc(S(=O)(=O)N3CCCC3)cn2C)cc1Cl | -2.25% | 
COc1ccc(C)cc1NC(=O)COCc1cc(-c2cccs2)on1 | -26.2% | 
COc1ccc(NC(=O)c2ccc3nc(CCc4ccccc4)oc3c2)c(OC)c1 | -4.07% | 
CC(CNC(=O)c1nnc(Cc2cccc(F)c2)o1)c1ccccc1 (stereo not given) | -6.76% | 
Cc1ccccc1C#Cc1ccc(CCC(=O)O)cc1 | -7.53% | 
